Inconclusive results are not listed. Calls of active or inactive are those of the source. Rule for the calls, unless noted: active = hit-call score of the fitted dose curve at least 0.9, where 1 is the maximum; inconclusive = response in the unintended direction; inactive = score below 0.9.
What was measured:
[1] = molecular target: T1, Thyroid hormone receptor alpha (Rattus norvegicus) + Thyroid hormone receptor beta (Rattus norvegicus) (UniProt P18113+P63059); assay: TOX21_TR_LUC_GH3_Antagonist_Followup: Tox21 GH3 Thyroid Hormone Receptor Antagonism Luciferase Follow-Up Assay (AID 2283942)
T1 sequence (P63059 whole entry, looked up): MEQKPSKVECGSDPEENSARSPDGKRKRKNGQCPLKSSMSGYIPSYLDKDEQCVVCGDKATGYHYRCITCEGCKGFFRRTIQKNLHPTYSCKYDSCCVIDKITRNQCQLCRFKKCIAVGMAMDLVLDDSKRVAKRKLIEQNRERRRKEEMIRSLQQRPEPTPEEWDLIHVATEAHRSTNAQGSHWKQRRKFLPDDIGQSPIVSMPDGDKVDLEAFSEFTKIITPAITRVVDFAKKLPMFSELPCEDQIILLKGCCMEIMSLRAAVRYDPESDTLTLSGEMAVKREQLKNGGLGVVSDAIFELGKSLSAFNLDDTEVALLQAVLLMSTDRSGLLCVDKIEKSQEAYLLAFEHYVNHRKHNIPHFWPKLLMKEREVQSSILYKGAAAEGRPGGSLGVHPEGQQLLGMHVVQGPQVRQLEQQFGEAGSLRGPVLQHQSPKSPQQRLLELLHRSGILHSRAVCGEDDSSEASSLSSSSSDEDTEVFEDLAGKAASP
T1 sequence (P18113 whole entry, looked up): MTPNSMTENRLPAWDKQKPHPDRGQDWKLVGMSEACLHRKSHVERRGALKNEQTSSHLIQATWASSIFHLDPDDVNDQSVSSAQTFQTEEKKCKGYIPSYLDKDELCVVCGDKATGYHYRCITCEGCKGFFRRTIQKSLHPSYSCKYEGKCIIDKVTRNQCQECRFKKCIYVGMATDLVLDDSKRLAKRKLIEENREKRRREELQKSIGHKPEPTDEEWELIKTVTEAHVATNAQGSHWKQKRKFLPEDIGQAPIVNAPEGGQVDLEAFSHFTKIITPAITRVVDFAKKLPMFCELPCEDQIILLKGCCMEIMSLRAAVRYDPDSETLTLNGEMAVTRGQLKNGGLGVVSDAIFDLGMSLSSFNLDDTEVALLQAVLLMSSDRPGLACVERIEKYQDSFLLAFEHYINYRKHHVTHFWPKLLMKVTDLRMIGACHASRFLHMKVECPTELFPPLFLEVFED
Summary of the method: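 Confirmatory qHTS, antagonist mode: T3 (1.0 nM final) + test cpd, 15 conc, 92 uM–5nM final, GH3 rat pituitary line, 24 h, 37C. Luc reporter, RLU vs DMSO.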

THRA (gene 7067) [2] = molecular target: THRA (gene 7067) (UniProt P10827); assay: TOX21_TRA_COA_Antagonist_Followup_ratio: Tox21 Thyroid Hormone Receptor alpha Antagonism through Coactivator Recruitment Follow-Up Assay, Ratio (AID 2283953)
THRA (gene 7067), sequence (P10827 whole entry, looked up, the tested form may be a part): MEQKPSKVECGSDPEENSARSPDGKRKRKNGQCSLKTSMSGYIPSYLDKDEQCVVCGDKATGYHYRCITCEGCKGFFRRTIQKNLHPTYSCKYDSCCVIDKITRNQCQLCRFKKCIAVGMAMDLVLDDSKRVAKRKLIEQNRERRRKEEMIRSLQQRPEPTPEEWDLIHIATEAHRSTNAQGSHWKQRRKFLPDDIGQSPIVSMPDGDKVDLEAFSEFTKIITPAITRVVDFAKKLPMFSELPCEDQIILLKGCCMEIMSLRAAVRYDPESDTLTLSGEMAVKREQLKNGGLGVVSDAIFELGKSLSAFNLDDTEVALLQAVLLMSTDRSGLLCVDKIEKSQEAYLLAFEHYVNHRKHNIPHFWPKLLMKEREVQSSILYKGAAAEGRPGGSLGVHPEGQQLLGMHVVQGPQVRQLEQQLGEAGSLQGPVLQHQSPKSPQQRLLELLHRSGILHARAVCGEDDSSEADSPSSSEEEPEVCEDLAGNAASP
Summary of the method: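 520:495 nm emission ratio (excitation 340 nm) reports fluorescein-SRC-2 peptide recruitment to GST-TRα LBD by TR-FRET with Tb anti-GST antibody. Values were normalized to DMSO (0%) and T3 control wells (100%); loss of signal indicated antagonism.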

THRB (gene 7068) [3] = molecular target: THRB (gene 7068) (UniProt P10828); assay: TOX21_TRB_BLA_Antagonist_Followup_ratio: Tox21 Thyroid Hormone Receptor beta Antagonism Beta-lactamase (BLA) Follow-Up Assay, Ratio (AID 2283958)
THRB (gene 7068), sequence (P10828 whole entry, looked up, the tested form may be a part): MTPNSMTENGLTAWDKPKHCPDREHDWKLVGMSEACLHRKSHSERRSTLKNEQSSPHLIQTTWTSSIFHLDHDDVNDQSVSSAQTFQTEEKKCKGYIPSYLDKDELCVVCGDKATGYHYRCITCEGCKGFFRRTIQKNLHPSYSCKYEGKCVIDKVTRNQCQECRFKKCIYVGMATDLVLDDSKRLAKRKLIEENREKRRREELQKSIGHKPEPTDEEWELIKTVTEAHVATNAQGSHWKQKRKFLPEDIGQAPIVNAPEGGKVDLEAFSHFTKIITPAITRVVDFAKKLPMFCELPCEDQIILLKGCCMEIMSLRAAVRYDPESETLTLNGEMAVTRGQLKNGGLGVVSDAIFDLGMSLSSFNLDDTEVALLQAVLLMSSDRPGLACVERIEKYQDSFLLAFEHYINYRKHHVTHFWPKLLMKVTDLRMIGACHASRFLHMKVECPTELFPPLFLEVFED
Summary of the method: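 HEK293T TRb-bla (GAL4 DBD + hTRβ LBD), 2% cs-FBS phenol red-free DMEM, 5 h attach; cpds 11-pt triplicate, 18 h 37C; CCF4-AM 2 h RT; 460/530 ratio vs DMSO; CellTiter-Glo viability same wells.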

[4] = TOX21_TRB_BLA_Antagonist_Followup_viability: Viability Assessment in the Tox21 Thyroid Hormone Receptor beta Antagonism Beta-lactamase (BLA) Follow-Up Assay (AID 2283961)
Excerpt: The GeneBLAzer TRb-UAS-bla HEK293T assay kit for human TRb (ThermoFisherScientific Catalog No. K1684) was used as a secondary assay for specificity (TRb-bla).This assay contained the ligand-binding domain (LBD) of the human TRb fused to the DNA-binding domain of GAL4 stably integrated in the GeneBLAzer UAS-bla HEK293Tcell line. The reporter gene, b-lactamase, is under the transcriptional control of a UAS that binds the GAL4 DNA-binding domain. A cell viability assay was run in parallel for these cells as well using the CellTiter-Glo viability assay kit.TOX21_TRB_BLA_Antagonist_Followup_viability is a component of the TOX21_TRB_BLA_Antagonist_Followup assay. This component measures cell viability using the CellTiter-Glo Luciferase-coupled ATP quantitation.TOX21_TRB_BLA_Antagonist_Followup_viability used a type of viability reporter where loss-of-signal activity can be used to understand changes in the cell viability. Furthermore, this assay endpoint can be referred to as a secondary readout, because this assay has produced multiple assay endpoints where this one serves a viability function. To generalize the intended target to other relatable targets, this assay endpoint is annotated to the cell cycle intended target family, where the subfamily is cytotoxicity. […]

[5] = TOX21_PR_LUC_Followup_Antagonist_viability: Viability Assessment in the Tox21 HEK293 Progesterone Receptor (PR) Antagonism Luciferase Follow-Up Assay (AID 2283940)
Summary of the method: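 Multiplexed viability counter-screen: after 5 days in charcoal-stripped-FBS medium, HEK293-PR-A-luc cells are plated, pinned with DMSO-dissolved compounds for 16 h at 37C, and ATP content is quantified luminescently via CellTiter-Glo.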

[6] = TOX21_PR_LUC_Followup_Agonist_viability: Viability Assessment in the Tox21 HEK293 Progesterone Receptor (PR) Agonism Luciferase Follow-Up Assay (AID 2283941);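 note: loss of signal means cytotoxicity so actives lower viability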
Excerpt: TOX21_PR_LUC_Followup is a secondary assay for specificity for the TOX21_PR_BLA_Agonist assay. To differentiate true PR agonists from cytotoxic substances, this follow up assay is multiplexed with a cell viability assay.TOX21_PR_LUC_Followup_Agonist_viability is an assay readout measuring cellular ATP content and detected with CellTiter-Glo Luciferase-coupled ATP quantitation.TOX21_PR_LUC_Followup_Agonist_viability used a type of viability reporter where loss-of-signal activity can be used to understand changes in the cell viability. Furthermore, this assay endpoint can be referred to as a secondary readout, because this assay has produced multiple assay endpoints where this one serves a viability function. To generalize the intended target to other relatable targets, this assay endpoint is annotated to the cell cycle intended target family, where the subfamily is cytotoxicity.
Quality Control Precautions: Maintain cells below 85-90% confluence in culture medium. For assay purpose, the cells should be cultured in assay medium with 10% charcoal stripped FBS for 5 days with alternate day medium changed to fresh medium. Especially while in assay culture, the cells should not reach more than 85% confluence as they would become harder to detach if they reach over confluence.Assay Protocol: HEK293-PR-A-luc cells were dispensed at 3,000 cells/5 uL/well of culture medium into white wall/solid-bottom 1536-well plates using a Multidrop Combi (ThermoFisher Scientific, Waltham, MA) dispenser. After the assay plates were incubated at 37C and […] for 5 h, 23 nL of compounds dissolved in DMSO, positive controls or DMSO only was transferred to the assay plate by a Pintool station (Kalypsys, San Diego, CA). The plates were incubated at 37C and […] for 16 h. Then 4 uL of ONE-Glo reagent (Promega, Madison, WI) was added to each plate using a BioRAPTR Flying Reagent Dispenser (FRD) workstation (Beckman Coulter, Indianapolis, IN, USA) and luminescence was quantified on a ViewLux (PerkinElmer, Shelton, CT) plate reader after 30 min incubation at room temperature.

[7] = molecular target: T1, Thyroid hormone receptor alpha (Rattus norvegicus) + Thyroid hormone receptor beta (Rattus norvegicus); assay: TOX21_TR_LUC_GH3_Agonist_Followup: Tox21 GH3 Thyroid Hormone Receptor Agonism Luciferase Follow-Up Assay (AID 2283939)
Description: TOX21_TR_LUC_GH3_Agonist_Followup is a secondary assay for specificity for the TOX21_TR_LUC_GH3_Agonist assay. TOX21_TR_LUC_GH3_Agonist_Followup is a cell-based, single-readout assay that uses GH3, a rat pituitary gland cell line, with measurements taken at 28 hours after chemical dosing in a 1536-well plate.TOX21_TR_LUC_GH3_Agonist_Followup is one of one assay component(s) measured or calculated from the TOX21_TR_LUC_GH3_Agonist_Followup assay. It is designed to make measurements of luciferase induction, a form of inducible reporter, as detected with bioluminescence signals by […] technology.Data from the assay component TOX21_TR_LUC_GH3_Agonist_Followup was analyzed into 1 assay endpoint. This assay endpoint, TOX21_TR_LUC_GH3_Agonist_Followup, was analyzed in the positive analysis fitting direction relative to DMSO as the negative control and baseline of activity. Using a type of inducible reporter, gain-of-signal activity can be used to understand changes in the reporter gene as they relate to the gene THRA and THRB in the GH3 cell line using a luciferase reporter. Furthermore, this assay endpoint can be referred to as a primary readout, because the performed assay has only produced 1 assay endpoint. This assay endpoint is designated followup because it was a confirmatory screen following the primary qHTS assay. […]

THRA (gene 7067) [8] = molecular target: THRA (gene 7067) (UniProt P10827); assay: TOX21_TRA_COA_Agonist_Followup_ratio: Tox21 Thyroid Hormone Receptor alpha Agonism through Coactivator Recruitment Follow-Up Assay, Ratio (AID 2283948; active = hit-call score of the fitted dose curve at least 0.9, where 1 is the maximum; inactive = score below 0.9)
Summary of the method: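 Read-out is the 520/495 nm emission ratio (ex 340 nm), scaled between DMSO-only wells as 0% and T3 wells as 100%. It reflects fluorescein-SRC-2 peptide recruitment to GST-TRα LBD detected via terbium anti-GST antibody.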

[9] = TOX21_TRB_BLA_Agonist_Followup_viability: Viability Assessment in the Tox21 Thyroid Hormone Receptor beta Agonism Beta-lactamase (BLA) Follow-Up Assay (AID 2283956)
Summary of the method: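 TRb-bla HEK293T cells (GAL4-DBD/human TRb LBD) in 2% charcoal-stripped FBS medium were exposed 18 h at 37C to 11 concentrations in triplicate. CellTiter-Glo ATP luminescence was read after 30 min at room temperature, with bidirectional fitting against DMSO.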

THRB (gene 7068) [10] = molecular target: THRB (gene 7068) (UniProt P10828); assay: TOX21_TRB_COA_Agonist_Followup_ratio: Tox21 Thyroid Hormone Receptor beta Agonism through Coactivator Recruitment Follow-Up Assay, Ratio (AID 2283963; active = hit-call score of the fitted dose curve at least 0.9, where 1 is the maximum; inactive = score below 0.9)
Summary of the method: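 GST-TRb LBD 5.0 nM + 0.10% BSA + cpd; add fluorescein-SRC-2 200 nM / Tb anti-GST Ab 2 nM; TR-FRET ex 340, em 520:495; norm DMSO 0%, T3 100%.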

SMILES: CO/C=C(/C(=O)OC)c1ccccc1COc1cccc(C(F)(F)F)n1
- AC50 [1]: 2.06 µM (active)
- outcome (THRA (gene 7067) [2]): inactive
- outcome (THRB (gene 7068) [3]): inactive
- outcome [4]: inactive

SMILES: ClC(Cl)=C(c1ccc(Cl)cc1)c1ccc(Cl)cc1
- outcome [5]: inactive
- outcome [6]: inactive

SMILES: CCCCCCCCCc1ccc(O)cc1
- outcome [5]: inactive

SMILES: Oc1ccc(C(c2ccc(O)cc2)(C(F)(F)F)C(F)(F)F)cc1
- outcome [6]: inactive

SMILES: ClC1=C(Cl)[C@]2(Cl)[C@@H]3[C@@H]4C[C@@H]([C@H]5O[C@@H]45)[C@@H]3[C@@]1(Cl)C2(Cl)Cl
- outcome [5]: inactive

SMILES: CC(C)(O)C(=O)Nc1ccc([N+](=O)[O-])c(C(F)(F)F)c1
- outcome [5]: inactive
- outcome [6]: inactive

SMILES: CCC(=O)O[C@H]1CC[C@H]2[C@@H]3CCC4=CC(=O)CC[C@]4(C)[C@H]3CC[C@]12C
- outcome [5]: inactive
- outcome [6]: inactive

SMILES: CC(C)(c1ccccc1)c1ccc(O)cc1
- outcome [5]: inactive
- outcome [6]: inactive

SMILES: N#Cc1ccc(N(CC(N)=O)CC(F)(F)F)cc1C(F)(F)F
- outcome [5]: inactive
- outcome [6]: inactive

SMILES: Cc1cc(O)ccc1Cl
- outcome [7]: inactive
- outcome (THRA (gene 7067) [8]): inactive
- outcome [9]: inactive
- outcome (THRB (gene 7068) [10]): inactive

SMILES: C[C@]12CCC(=O)C=C1CC[C@@H]1[C@@H]2CC[C@]2(C)C(=O)CC[C@@H]12
- outcome [5]: inactive
- outcome [6]: inactive

SMILES: Clc1ccc(C(c2ccccc2Cl)C(Cl)(Cl)Cl)cc1 (stereo not given)
- outcome [5]: inactive
- AC50 [6]: 76 µM (active)

SMILES: COc1ccc(O)c(C(C)(C)C)c1
- outcome [5]: inactive
- outcome [6]: inactive

SMILES: C[C@]12CCC(=O)C=C1CC[C@@H]1[C@@H]2CC[C@@]2(C)[C@H]1CC[C@]2(C)O
- outcome [1]: inactive
- outcome (THRA (gene 7067) [2]): inactive
- outcome (THRB (gene 7068) [3]): inactive
